# An excerpt weighted towards active compounds, which were near 2.9% of everything screened.
# CF NFkB inh = cystic fibrosis NF-kB activation inhibition; KKLEB NF-kB-GFP reporter, PAF-induced, GFP fluorescence overnight; inhibition, % at 5 µM; actives 0.86% (n = 360,000);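 active = at least 50% inhibition at 5 µM, scaled per plate between neutral and stimulator controls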;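 also: PAF is a Pseudomonas aeruginosa culture filtrate used as stimulus; plate controls were PAF-stimulated DMSO wells for no effect and unstimulated DMSO wells for full effect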
# Shn3 inh set2 = Schnurri-3 reporter inhibition in Clone20 osteoblasts | actives 0.52% (n = 360,000) | Clone20 osteoblast Shn3 3'UTR firefly luciferase, 24 h | inhibition, % at 12.5 µM | AID 588674;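 active = mean inhibition of at least 75% with every replicate also reaching 75%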;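 also: 0% = median of neutral control wells and 100% = pilot-screen positive control compound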
# Peg3 prom inh-1 = Peg3 promoter activity inhibition; HeLa PEG-Prom luciferase reporter, luminescence, overnight; inhibition, % at 20 µM; actives 1.7% (n = 360,000); AID 588405;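 active = inhibition of at least 50% at 20 µM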
# KKLEB cytotox = CF airway cell cytotoxicity counter-screen; AID 602141; actives 0.36% (n = 360,000); activity change (cytotoxicity), % at 5 µM; KKLEB CF airway cells viability, ATPlite luminescence, overnight; stronger effect = lower value; cells stimulated with P. aeruginosa culture filtrate;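 active = corrected activity change at or below -50% at 5 µM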
# EBV LMP1 NFkB = reduces LMP1-driven NF-kappaB luciferase signal; LMP1-induced NF-kappaB luciferase reporter cells, luminescence; inhibition, % at 12.5 µM; actives 0.69% (n = 350,000); in the data active = inhibition above about 41%;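 also: 0% = neutral control wells and 100% = reference inhibitor control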
# HIF-2a inh = HIF-2a inhibition; actives 0.72% (n = 360,000); inhibition, % at 18.8 µM; 786-0 RCC cells HIF-2a reporter, luciferase luminescence, overnight;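 active = inhibition of the luminescence signal of 40% or more relative to plate controls, in a single-dose primary screen at 18.75 µM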
# Peg3 prom inh-2 = Peg3 promoter inhibition confirmation; actives 84% (n = 1,300); shares compounds with Peg3 prom inh-1; inhibition, % at 20 µM; HeLa PEG-Prom luciferase reporter, luminescence, overnight; AID 602417;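 active = at 20 µM dose, 40% or more inhibition averaged across four replicates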
# CF NFkB conf = confirmation of cystic fibrosis induced NF-kB inhibitors; actives 64% (n = 1,300); KKLEB CF airway cells, PAF-induced NF-kB-GFP fluorescence, overnight; AID 602472; inhibition, % at 5 µM; shares compounds with CF NFkB inh; in the data active = inhibition above about 40%;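 also: stimulus PAF is a Pseudomonas aeruginosa filtrate and not platelet activating factor; plate controls were DMSO wells with stimulus for no effect and unstimulated DMSO wells for full effect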
# Mdm2 MdmX conf = Mdm2/MdmX (human) interaction inhibition, confirmed | shares compounds with HIF-2a inh | SaOS-2 split-luciferase Mdm2/MdmX complementation, luminescence | inhibition, % at 8 µM | actives 99% (n = 740) | AID 504601;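 active = mean inhibition of the luminescence signal across two replicates at or above 26 percent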
# Target sequence (O15151 whole entry, looked up): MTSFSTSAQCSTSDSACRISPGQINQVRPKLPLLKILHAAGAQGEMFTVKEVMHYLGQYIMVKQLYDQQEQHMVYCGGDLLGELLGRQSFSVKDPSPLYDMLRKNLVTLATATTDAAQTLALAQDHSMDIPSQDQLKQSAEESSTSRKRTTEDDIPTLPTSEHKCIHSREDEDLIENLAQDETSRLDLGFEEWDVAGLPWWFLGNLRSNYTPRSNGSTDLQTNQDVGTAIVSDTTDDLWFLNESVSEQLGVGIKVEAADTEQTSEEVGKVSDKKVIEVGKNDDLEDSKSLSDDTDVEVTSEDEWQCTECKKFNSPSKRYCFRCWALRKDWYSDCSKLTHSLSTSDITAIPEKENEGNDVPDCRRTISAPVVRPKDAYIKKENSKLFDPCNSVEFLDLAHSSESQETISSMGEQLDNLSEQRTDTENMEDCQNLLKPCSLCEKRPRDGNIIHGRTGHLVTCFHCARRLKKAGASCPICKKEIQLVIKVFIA
# Target sequence (Q00987 whole entry, looked up): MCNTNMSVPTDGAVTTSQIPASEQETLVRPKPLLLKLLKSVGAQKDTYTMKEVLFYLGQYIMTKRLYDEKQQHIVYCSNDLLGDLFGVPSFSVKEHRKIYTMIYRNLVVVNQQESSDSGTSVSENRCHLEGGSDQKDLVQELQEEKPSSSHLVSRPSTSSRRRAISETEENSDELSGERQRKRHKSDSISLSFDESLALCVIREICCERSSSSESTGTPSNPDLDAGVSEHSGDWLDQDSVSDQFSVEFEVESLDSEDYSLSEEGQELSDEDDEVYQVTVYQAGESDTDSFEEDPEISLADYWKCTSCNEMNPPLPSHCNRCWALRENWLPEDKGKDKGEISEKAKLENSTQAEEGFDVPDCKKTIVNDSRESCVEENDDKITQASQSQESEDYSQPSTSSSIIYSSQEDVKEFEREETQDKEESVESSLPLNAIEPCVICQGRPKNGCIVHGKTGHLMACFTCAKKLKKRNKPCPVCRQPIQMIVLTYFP
# The depositor's hits bear a star; i = inactive; ? = inconclusive; . = no result given.
SMILES,CF NFkB inh,Shn3 inh set2,Peg3 prom inh-1,KKLEB cytotox,EBV LMP1 NFkB,HIF-2a inh,Peg3 prom inh-2,CF NFkB conf,others
C#CCSc1nnnn1-c1cccc(Cl)c1,3,-1,-2,-2,-1,17,.,.,
COc1cccc(C(=O)N/N=C(/CCC(=O)O)c2ccccc2)c1,10,-6,-15,2,-18,-17,.,.,
CN(C)C=Nc1ncc2c3ccccc3n(CCN(C)C)c2c1C#N,44,-1,19,-9,-15,12,.,.,
CCCCCCCNC(=O)C1(CC2CC(c3cccc(Br)c3)=NO2)CCNCC1 (stereo unspecified),26,91*,99*,-23,-33,-74,99*,.,Mdm2 MdmX conf=103*
CCCc1nc2oc3c(NCCCN(C)C)ncnc3c2c2c1CCCC2,11,-72,92*,-18,-35,17,93*,.,Mdm2 MdmX conf=101*
O=C1C=CC(=O)N1c1ccc(-c2nc3ccccc3o2)cc1,51*,80,108*,-25,-2,-96,97*,10,
Cc1cc2cc(CCNC(=O)C(=O)c3c[nH]c4ccccc34)c(=O)[nH]c2cc1C,59*,27,59*,0,2,13,59*,52*,
Oc1ccc(Nc2ccnc3cc(Cl)ccc23)cc1,-33,17,-42,10,12,-53,.,.,
CCCCCCCn1c(=N)n(CC(=O)c2ccco2)c2ccccc21,-4,64,87*,1,6,30,64*,.,
CCCC(=O)NC(c1ccccc1Cl)c1ccc2cccnc2c1O (stereo unspecified),13,?,53*,-8,66*,4,62*,.,Mdm2 MdmX conf=91*
C=CCn1nc([N+](=O)[O-])nc1Sc1cccc2cccnc12,-6,89*,54*,7,-1,-9,26,.,
COC(=O)C1=C(CS(=O)(=O)c2ccccc2)NC(=O)NC1c1ccc(O)cc1 (stereo unspecified),2,-38,4,12,-11,5,.,.,
O=C(Nc1ccc(-c2nc3ncccc3o2)cc1)c1ccc([N+](=O)[O-])o1,86*,97*,100*,-44,-2,-2,33,-121,
CC1CN(C(=O)c2cccc(COc3ccccc3Cl)c2)CC(C)O1 (stereo unspecified),-9,-25,-166,-14,-26,-168,.,.,
COc1ccc(OC)c(CNc2ncc(-c3cccc([N+](=O)[O-])c3)n2C)c1,-20,28,18,-4,2,-12,.,.,
CC1=NN(c2ccccc2)C(=O)/C1=C/C=C/c1ccccc1,40,?,113*,11,0,68*,22,.,
CCCCNC(=O)C1C(c2ccc(C(F)(F)F)cc2)=Nc2ccccc2N1C(=O)c1ccc2nc(C)[nH]c2c1 (stereo unspecified),.,.,.,.,.,-118,.,.,
Cc1ccc(/C=C2\SC(=S)N(CCCC(=O)Nc3ccccn3)C2=O)cc1,16,72,53*,1,56*,84*,75*,.,Mdm2 MdmX conf=93*
CC1=CC(C)[C@H](/C=N/n2c(=O)[nH]c3c([nH]c4ccc(C)cc43)c2=O)C(C)C1 (stereo partly specified),13,17,62*,7,-16,10,34,.,
CCc1cccc(NC(=O)c2cc(OC)c(OC)c(OC)c2)c1,-10,-12,-16,-5,2,-12,.,.,
O=C(COC(=O)c1cccc(-n2cnnn2)c1)c1ccc(Br)cc1,-4,-89,-82,1,-9,-36,.,.,
COc1ccc(NC(=O)c2cccc(N3C(=O)c4cccc([N+](=O)[O-])c4C3=O)c2)cc1,-15,-8,-11,11,2,8,.,.,
COc1ccc2[nH]cc(C(=O)CCl)c2c1,82*,-53,107*,-40,-10,33,97*,113*,Mdm2 MdmX conf=102*
CC(C)(C)OC(=O)CNC(=O)c1[nH]cnc1C(=O)Nc1ccc(Cl)cc1,7,-24,5,-2,-1,3,.,.,
C[C@@H]1CN([C@H](C)CO)C(=O)c2cc(NC(=O)Nc3ccc4c(c3)OCO4)ccc2O[C@H]1CN(C)Cc1ccncc1,-25,-4,7,18,-8,16,.,.,
SMILES,CF NFkB inh,Shn3 inh set2,Peg3 prom inh-1,KKLEB cytotox,EBV LMP1 NFkB,HIF-2a inh,Peg3 prom inh-2,CF NFkB conf,others
O=C(O)c1cccc(N/N=C/c2ccc(OC(F)(F)F)cc2)c1,-4,29,14,4,39,17,.,.,
CCc1nccn1C(=O)c1cnn2c(C(F)F)cc(-c3ccc(C)cc3)nc12,68*,46,61*,-44,-7,30,93*,91*,
COc1ccccc1C(=O)NCCNc1nc2cc(C)cc(C)c2cc1C#N,10,22,20,-9,-8,9,.,.,
Cc1ccc(-n2ncc3c2CC(C)(C)CC3NC(=O)CCN2CCCCC2=O)cc1 (stereo unspecified),-16,16,7,12,-10,2,.,.,
Cc1cc(N2CCN(C)CC2)ccc1NC(=O)c1c2c(nc3ccccc13)CCN(Cc1ccccc1)C2,10,39,109*,-76*,77*,27,87*,.,Mdm2 MdmX conf=102*
CN1Cc2c(N3CCOCC3)nc3sc(C(=O)c4ccc(Br)cc4)c(N)c3c2CC1(C)C,-5,.,80*,-14,.,-7,97*,.,
O=C(COC(=O)COc1ccc(Cl)cc1Cl)Nc1cccnc1Cl,6,-7,-1,-8,2,6,.,.,
CCCN(CCC)S(=O)(=O)c1ccc(NC(=O)c2cc(C(=O)OC)cc([N+](=O)[O-])c2)cc1,11,53,35,-24,-20,7,.,.,
Cc1cccc(C)c1NC(=O)Nc1nc(C(N)c2ccccc2Cl)cs1 (stereo unspecified),2,-16,2,-3,.,20,.,.,
COc1ccc(Nc2nc(-c3ccccc3)nc3ccccc23)cc1S(=O)(=O)N1CCOCC1,89*,.,62*,-24,9,-57,59*,75*,
Cc1cnc(NC(=O)C2CC(=O)N(c3cccc(Cl)c3)C2)s1 (stereo unspecified),78*,-242,107*,16,i,-197,94*,86*,
C[C@@H]1CC[C@]2(C(=O)O[C@@H]3O[C@H](CO)[C@@H](O)[C@H](O)[C@H]3O)CC[C@]3(C)C(=CCC4[C@@]5(C)CC[C@H](O[C@@H]6OC[C@H](O)[C@H](O[C@@H]7O[C@H](CO)[C@@H](O)[C@H](O)[C@H]7O)[C@H]6O)C(C)(C)C5CC[C@]43C)C2[C@]1(C)O (stereo partly specified),10,-72,-31,-3,-8,2,.,.,

# High-throughput results from PubChem BioAssay.
